Structures can show the parent of a compound that is named as a salt.
Assays:
Test in all cases: Euclidean distance of Cell Painting phenotypic profile (signed KS, 77 features) to DMSO centroid (dimensionless distance); 5 or 10 uM (library dependent); higher = stronger phenotypic change vs DMSO (phenoactivity)
Conditions in all cases: 48 h
786-O = test system: 786-O
Method in brief: (§1)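 Harmony extracted 77 features from 20X confocal images (9 fields/well) of stained cells, scoring each as a signed Kolmogorov-Smirnov statistic against same-plate vehicle wells. The cells, five cancer lines and a healthy fibroblast line, had received library compounds for 48 h at 10 or 5 uM depending on library, with 0.1% DMSO final. Phenoactivity is the Euclidean distance from each plate-position-corrected, correlation-weighted, top-dose replicate-averaged profile to the median vehicle profile.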

A549 = test system: A549
Method in brief: as §1

DU145 = test system: DU145
Method in brief: as §1

FB = test system: FB
Method in brief: as §1

HEPG2 = test system: HEPG2
Method in brief: as §1

OVCAR4 = test system: OVCAR4
Method in brief: as §1

Structure (SMILES)	Euclidean distance (786-O)	Euclidean distance (A549)	Euclidean distance (DU145)	Euclidean distance (FB)	Euclidean distance (HEPG2)	Euclidean distance (OVCAR4)
CCCCC(F)(F)[C@@]1(O)CC[C@H]2[C@@H](CC(=O)[C@@H]2CCCCCCC(=O)O)O1 [Lubiprostone]	1.06	1.09	1.21	1.29	0.966	1.1
Cc1[nH]c(=O)c(C#N)cc1-c1ccncc1 [Milrinone]	0.957	0.855	0.761	0.918	0.762	0.888
C#C[C@]1(O)CC[C@H]2[C@@H]3CCC4=CC(=O)CC[C@@H]4[C@H]3CC[C@@]21CC [Levonorgestrel]	1.01	0.81	0.624	0.673	0.994	0.816
CC(=O)Oc1ccccc1C(=O)Nc1ncc([N+](=O)[O-])s1 [Nitazoxanide]	1.27	1.18	1.96	1.68	1.32	1.34
COc1cc(N)c(Cl)cc1C(=O)NC1CCN(Cc2ccccc2)CC1 [Clebopride (malate)]	1.13	0.613	1.21	1.12	0.547	0.852
COc1cc2ncc(-c3ccccc3)nc2cc1OC [Tyrphostin AG 1296]	1.46	1.34	1.58	1.3	1.42	1.6
CO[C@H]1C[C@@H]2CC[C@@H](C)[C@@](O)(O2)C(=O)C(=O)N2CCCC[C@H]2C(=O)O[C@H]([C@H](C)C[C@@H]2CC[C@H](n3cnnn3)[C@H](OC)C2)CC(=O)[C@H](C)/C=C(\C)[C@@H](O)[C@@H](OC)C(=O)[C@H](C)C[C@H](C)/C=C/C=C/C=C/1C [Zotarolimus(ABT-578)]	2.27	1.83	1.38	2.7	1.45	2.09
CCN(CC)CCCC(C)Nc1c2ccc(Cl)cc2nc2ccc(OC)cc12 (centres undefined) [Quinacrine Dihydrochloride Dihydrate]	4.25	5.06	4.71	6.12	4.78	4.71
CCOC(=O)c1ccc(N2NC(=O)C(=Cc3ccc([N+](=O)[O-])o3)C2=O)cc1	1.51	1.47	1.17	0.999	0.851	1.17
CCn1c(N)c(C(=O)NC)c(=O)c2ccc(C#CC(C)(O)COC)nc21 (centres undefined)	0.634	0.765	0.681	1.97	1.53	0.668
Fc1ccc([C@@H]2CCNC[C@H]2COc2ccc3c(c2)OCO3)cc1 [Paroxetine mesylate]	1.64	1.28	1.89	1.62	2.59	1.52
OC(Cn1cncn1)(Cn1cncn1)c1ccc(F)cc1F [Fluconazole]	1.5	1.3	1.41	1.35	0.443	1.44
Cc1[nH]cnc1CN1CCc2c(c3ccccc3n2C)C1=O [Alosetron Hydrochloride]	1.67	0.744	0.859	0.731	0.664	1.33
Cc1cc(Nc2cc(CN3CCOCC3)c3nc(C)c(Cc4ccc(Cl)cc4F)n3n2)n[nH]1	3.25	3.37	2.63	1.71	2.95	3.19
CCCCCCOC(=O)NC(=N)c1ccc(NCc2nc3cc(C(=O)N(CCC(=O)OCC)c4ccccn4)ccc3n2C)cc1 [Dabigatran Etexilate]	1.9	1.35	1.17	1.58	1.58	1.47
CC[C@@H]1C(=O)N(C)c2cnc(Nc3ccc(C(=O)N[C@H]4CC[C@H](N5CCN(CC6CC6)CC5)CC4)cc3OC)nc2N1C(C)C [Volasertib (BI 6727)]	4.44	4.28	4.03	5.55	3.66	4.01
CC1(C)CC(Oc2ccc(-c3ccc(-c4cn[nH]c4)cc3O)nn2)CC(C)(C)N1 [Branaplam (LMI070)]	2.88	2.86	4.33	3.24	3.03	3.09
NCCS(=O)(=O)O [Taurine]	1.5	0.858	1.34	0.921	0.768	1.35
COC[C@H](NC(=O)c1cnc(C)s1)C(=O)N[C@@H](COC)C(=O)N[C@@H](Cc1ccccc1)C(=O)[C@@]1(C)CO1 [Oprozomib (ONX 0912)]	5.53	4.48	5.47	4.12	4.53	4.85
Cn1c(=O)cc(N2CCC[C@@H](N)C2)n(Cc2cc(F)ccc2C#N)c1=O [Trelagliptin succinate]	0.808	1.21	1.04	1.06	0.54	1.49
CN[C@@H]1[C@H](O[C@H]2[C@H](O[C@H]3[C@H](O)[C@@H](O)[C@H](NC(=N)N)[C@@H](O)[C@@H]3NC(=N)N)O[C@@H](C)[C@]2(O)CO)O[C@@H](CO)[C@H](O)[C@H]1O [Dihydrostreptomycin sulfate]	0.936	1.12	0.563	1.25	0.549	1.33
COc1cccc2c1C(=O)c1c(O)c3c(c(O)c1C2=O)C[C@@](O)(C(=O)CO)C[C@@H]3O[C@H]1C[C@H](N)[C@H](O[C@@H]2CCCCO2)[C@H](C)O1 [Pirarubicin]	3.6	4.43	3.47	4.28	4.37	4.83
O=C(O)COCCN1CCN(C(c2ccccc2)c2ccc(Cl)cc2)CC1 (centres undefined) [Cetirizine DiHCl]	1.09	0.92	1.29	1.32	0.618	1.47
CCCC1CC(C(=O)NC(C(C)Cl)C2OC(SC)C(O)C(O)C2O)N(C)C1 (centres undefined) [Clindamycin alcoholate]	1.37	0.413	1.04	0.986	1.01	1.02

From the supplement of paper PMC10127200
